# In PubChem BioAssay AID1508601 (ICCB-Longwood Screening Facility, Harvard Medical School, 2020):
# “And” between values parts separate entries of the source, which are not always exact repeats. Equal values may be shown once. In all, about 5,700 compounds went through this assay and about 85 (1%) were called active. No stated cut-off is given here; in the data, active means p53-positive nuclei above about 36% (passing the limit was not always enough); inactive means the rest. The list comes from a sample in which actives are over-represented; it also holds similar structures and randomly drawn compounds.
# Experiments:
# [1] = p53 stabilisation in HPV-positive human cells, imaging, p53-positive nuclei imaging, 24 h, 48 h (AID 1508601); settings: 24/48 h
# [2] = target: Cellular tumor antigen p53 (Homo sapiens) (UniProt P04637); test: as above; settings: 24/48 h, stronger effect = higher value
# [3] = measured here: cell number at 24 h, Library stock concentration: 80 uM
# [4] = measured here: cell number at 24 h, Library stock concentration: 400 uM
# [5] = measured here: cell number at 24 h, Library stock concentration: 2 mM
# [6] = measured here: cell number at 24 h, Library stock concentration: 3.33 mM
# [7] = measured here: cell number at 24 h, Library stock concentration: 10 mM
# [8] = measured here: cell number at 48 h, Library stock concentration: 80 uM
# [9] = measured here: cell number at 48 h, Library stock concentration: 400 uM
# [10] = measured here: cell number at 48 h, Library stock concentration: 2 mM
# [11] = measured here: cell number at 48 h, Library stock concentration: 3.33 mM
# [12] = measured here: cell number at 48 h, Library stock concentration: 10 mM
# [13] = Library stock concentration: 80 uM
# [14] = Library stock concentration: 400 uM
# [15] = Library stock concentration: 2 mM
# [16] = Library stock concentration: 3.33 mM
# [17] = Library stock concentration: 10 mM
# [18] = measured here: p53 positive nuclei at 24 h, Library stock concentration: 80 uM
# [19] = measured here: p53 positive nuclei at 24 h, Library stock concentration: 400 uM
# [20] = measured here: p53 positive nuclei at 24 h, Library stock concentration: 2 mM
# [21] = measured here: p53 positive nuclei at 24 h, Library stock concentration: 3.33 mM
# [22] = measured here: p53 positive nuclei at 24 h, Library stock concentration: 10 mM
# Chain of Cellular tumor antigen p53 (Homo sapiens) (P04637 whole entry, looked up): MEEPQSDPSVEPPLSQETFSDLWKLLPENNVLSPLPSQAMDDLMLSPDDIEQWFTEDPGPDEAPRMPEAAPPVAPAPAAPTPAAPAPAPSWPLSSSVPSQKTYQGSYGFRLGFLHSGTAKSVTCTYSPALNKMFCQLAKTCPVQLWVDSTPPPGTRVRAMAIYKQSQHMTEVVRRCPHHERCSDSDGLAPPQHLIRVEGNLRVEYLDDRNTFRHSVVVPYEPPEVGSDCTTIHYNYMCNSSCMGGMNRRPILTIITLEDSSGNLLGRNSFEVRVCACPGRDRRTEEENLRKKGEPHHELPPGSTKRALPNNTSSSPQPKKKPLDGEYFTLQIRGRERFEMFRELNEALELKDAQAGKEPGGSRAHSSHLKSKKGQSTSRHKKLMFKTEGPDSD
compound,measurement,setting,value
CC(C)CC(=O)Nc1n[nH]c2c1CN(C(=O)C1CCN(C)CC1)C2(C)C,"nuclei count, normalised",[1]; [3],90.1%
same,"nuclei count, normalised",[1]; [4],79.8%
same,"nuclei count, normalised",[1]; [5],61%
same,"nuclei count, normalised",[1]; [6],45.9%
same,"nuclei count, normalised",[1]; [7],39.3%
same,"nuclei count, normalised",[1]; [8],91.5%
same,"nuclei count, normalised",[1]; [9],71.9%
same,"nuclei count, normalised",[1]; [10],44.9%
same,"nuclei count, normalised",[1]; [11],31.6%
same,"nuclei count, normalised",[1]; [12],23.2%
same,"p53-positive nuclei, normalised",[2]; [13],-0.0742% (inactive)
same,"p53-positive nuclei, normalised",[2]; [14],0.409% (inactive)
same,"p53-positive nuclei, normalised",[2]; [15],5.57% (inactive)
same,"p53-positive nuclei, normalised",[2]; [16],45.4% (inactive)
same,"p53-positive nuclei, normalised",[2]; [17],3.79% (inactive)
same,"p53-positive nuclei, normalised",[2]; [18],-0.129%
same,"p53-positive nuclei, normalised",[2]; [19],0.453%
same,"p53-positive nuclei, normalised",[2]; [20],0.779%
same,"p53-positive nuclei, normalised",[2]; [21],13.5%
same,"p53-positive nuclei, normalised",[2]; [22],0.472%
Cc1nc(Nc2n[nH]c3c2CN(C(=O)NC(CN(C)C)c2ccccc2)C3(C)C)c2sccc2n1 (centres undefined),"nuclei count, normalised","[1]; measured here: cell number at 24 h, Library stock concentration: 46 uM",105%
same,"nuclei count, normalised",[1]; [3],95.1%
same,"nuclei count, normalised","[1]; measured here: cell number at 24 h, Library stock concentration: 278 uM",96.3%
same,"nuclei count, normalised",[1]; [4],85.6%
same,"nuclei count, normalised","[1]; measured here: cell number at 24 h, Library stock concentration: 1.67 mM",75.5%
same,"nuclei count, normalised",[1]; [5],66.2%
same,"nuclei count, normalised",[1]; [6],47.2%
same,"nuclei count, normalised",[1]; [7],45.2% and 45.1%
same,"nuclei count, normalised","[1]; measured here: cell number at 48 h, Library stock concentration: 46 uM",108%
same,"nuclei count, normalised",[1]; [8],96.4%
same,"nuclei count, normalised","[1]; measured here: cell number at 48 h, Library stock concentration: 278 uM",99.1%
same,"nuclei count, normalised",[1]; [9],92.2%
same,"nuclei count, normalised","[1]; measured here: cell number at 48 h, Library stock concentration: 1.67 mM",72.1%
same,"nuclei count, normalised",[1]; [10],63.4%
same,"nuclei count, normalised",[1]; [11],37.3%
same,"nuclei count, normalised",[1]; [12],32.4% and 35.1%
same,"p53-positive nuclei, normalised",[2]; Library stock concentration: 46 uM,-0.184% (inactive)
same,"p53-positive nuclei, normalised",[2]; [13],-0.159% (inactive)
same,"p53-positive nuclei, normalised",[2]; Library stock concentration: 278 uM,-0.101% (inactive)
same,"p53-positive nuclei, normalised",[2]; [14],-0.117% (inactive)
same,"p53-positive nuclei, normalised",[2]; Library stock concentration: 1.67 mM,0.691% (inactive)
same,"p53-positive nuclei, normalised",[2]; [15],2.71% (inactive)
same,"p53-positive nuclei, normalised",[2]; [16],69.1% (active)
same,"p53-positive nuclei, normalised",[2]; [17],18.9% (inactive) and 1.61% (inactive)
same,"p53-positive nuclei, normalised","[2]; measured here: p53 positive nuclei at 24 h, Library stock concentration: 46 uM",0.116%
same,"p53-positive nuclei, normalised",[2]; [18],-0.151%
same,"p53-positive nuclei, normalised","[2]; measured here: p53 positive nuclei at 24 h, Library stock concentration: 278 uM",-0.0682%
same,"p53-positive nuclei, normalised",[2]; [19],0.0839%
same,"p53-positive nuclei, normalised","[2]; measured here: p53 positive nuclei at 24 h, Library stock concentration: 1.67 mM",1.31%
same,"p53-positive nuclei, normalised",[2]; [20],2.05%
same,"p53-positive nuclei, normalised",[2]; [21],6.89%
same,"p53-positive nuclei, normalised",[2]; [22],1.74% and 0.752%
CCC(=O)O[C@@]1(C(=O)CCl)C(C)C[C@H]2[C@@H]3CC(F)C4=CC(=O)C=C[C@]4(C)[C@]3(F)C(O)C[C@@]21C (some centres undefined),"nuclei count, normalised",[1]; [6],104%
same,"nuclei count, normalised",[1]; [11],97.5%
same,"p53-positive nuclei, normalised",[2]; [16],-0.166% (inactive)
same,"p53-positive nuclei, normalised",[2]; [21],-0.278%
CCCCCOC(=O)Nc1nc(=O)n(C2OC(C)C(O)C2O)cc1F (centres undefined),"nuclei count, normalised",[1]; [6],99.3%
same,"nuclei count, normalised",[1]; [11],102%
same,"p53-positive nuclei, normalised",[2]; [16],-0.587% (inactive)
same,"p53-positive nuclei, normalised",[2]; [21],-0.329%
COc1ccc(Cn2ccc3ccc(C(=O)NO)cc32)cc1,"nuclei count, normalised",[1]; [3],107%
same,"nuclei count, normalised",[1]; [4],107%
same,"nuclei count, normalised",[1]; [5],105%
same,"nuclei count, normalised",[1]; [6],105%
same,"nuclei count, normalised",[1]; [7],101%
same,"nuclei count, normalised",[1]; [8],107%
same,"nuclei count, normalised",[1]; [9],99.6%
same,"nuclei count, normalised",[1]; [10],98.8%
same,"nuclei count, normalised",[1]; [11],88.9%
same,"nuclei count, normalised",[1]; [12],95.1%
same,"p53-positive nuclei, normalised",[2]; [13],-0.106% (inactive)
same,"p53-positive nuclei, normalised",[2]; [14],-0.0148% (inactive)
same,"p53-positive nuclei, normalised",[2]; [15],-0.164% (inactive)
same,"p53-positive nuclei, normalised",[2]; [16],0.097% (inactive)
same,"p53-positive nuclei, normalised",[2]; [17],-0.0788% (inactive)
same,"p53-positive nuclei, normalised",[2]; [18],-0.0424%
same,"p53-positive nuclei, normalised",[2]; [19],-0.00427%
same,"p53-positive nuclei, normalised",[2]; [20],0.00889%
same,"p53-positive nuclei, normalised",[2]; [21],-0.209%
same,"p53-positive nuclei, normalised",[2]; [22],0.0845%
CCN(CC)Cc1ccc2cc(COC(=O)Nc3ccc(C(=O)NO)cc3)ccc2c1,"nuclei count, normalised",[1]; [6],39.9%
same,"nuclei count, normalised",[1]; [11],22.6%
same,"p53-positive nuclei, normalised",[2]; [16],95.7% (active)
same,"p53-positive nuclei, normalised",[2]; [21],67.1%
CCCCN(Cc1ccc(C(=O)NO)cc1)C(=O)Nc1ccccc1,"nuclei count, normalised",[1]; [3],103%
same,"nuclei count, normalised",[1]; [4],99.5%
same,"nuclei count, normalised",[1]; [5],114%
same,"nuclei count, normalised",[1]; [6],118%
same,"nuclei count, normalised",[1]; [7],74.8%
same,"nuclei count, normalised",[1]; [8],109%
same,"nuclei count, normalised",[1]; [9],101%
same,"nuclei count, normalised",[1]; [10],99.5%
same,"nuclei count, normalised",[1]; [11],90.2%
same,"nuclei count, normalised",[1]; [12],67.8%
same,"p53-positive nuclei, normalised",[2]; [13],-0.143% (inactive)
same,"p53-positive nuclei, normalised",[2]; [14],0.163% (inactive)
same,"p53-positive nuclei, normalised",[2]; [15],0.295% (inactive)
same,"p53-positive nuclei, normalised",[2]; [16],0.281% (inactive)
same,"p53-positive nuclei, normalised",[2]; [17],5.72% (inactive)
same,"p53-positive nuclei, normalised",[2]; [18],-0.0551%
same,"p53-positive nuclei, normalised",[2]; [19],-0.12%
same,"p53-positive nuclei, normalised",[2]; [20],0.226%
same,"p53-positive nuclei, normalised",[2]; [21],0.149%
same,"p53-positive nuclei, normalised",[2]; [22],13.7%
